PubChem BioAssay (EPA / NIEHS)
Results filed as inconclusive are left out. Active and inactive are the calls of the source. How the source made its calls, unless noted: active means hit-call score of the fitted dose curve at least 0.9, where 1 is the maximum; inconclusive means response in the unintended direction; inactive means score below 0.9.

Tests used:
[1] = read-out: xenobiotic metabolism (CYP1A2), CYP1A2 (gene 1544); experiment: CLD_CYP1A2_24hr: CellzDirect (CLD) Gene Expression Assay for xenobiotic metabolism (CYP1A2) at 24 hours (AID 2283683)
Outline: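 CYP1A2 mRNA induction measured by quantitative nuclease protection (chemiluminescent) in human primary hepatocytes 24 h after multi-concentration chemical dosing with daily fresh solutions. DMSO (0.2%) baseline; positive-direction fitting; morphology-based cytotoxicity noted.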

[2] = read-out: ABC Transporter (ABCB1), ABCB1 (gene 5243); experiment: CLD_ABCB1_24hr: CellzDirect (CLD) Gene Expression Assay for ABC Transporter (ABCB1) at 24 hours (AID 2283684);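 on AC50: potency for increase in ABCB1 mRNA relative to DMSO vehicle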
Outline: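 ABCB1 mRNA induction versus 0.2% DMSO vehicle was read by qNPA chemiluminescence at 24 h. Cultured human hepatocytes from two donor preparations received daily fresh dosing, and phase-contrast cytotoxicity calls were annotated alongside the data.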

[3] = read-out: alkyl and aryl transferase (GSTA2), GSTA2 (gene 2939); experiment: CLD_GSTA2_24hr: CellzDirect (CLD) Gene Expression Assay for alkyl and aryl transferase (GSTA2) at 24 hours (AID 2283693)
Outline: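 GSTA2 transcript levels were quantified by quantitative nuclease protection assay in primary human hepatocytes 24 h after daily dosing with fresh solutions at multiple concentrations; 0.2% DMSO vehicle as baseline, cytotoxicity flagged morphologically.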

[4] = read-out: sulfotransferase (SULT2A), SULT2A1 (gene 6822); experiment: CLD_SULT2A_24hr: CellzDirect (CLD) Gene Expression Assay for sulfotransferase (SULT2A) at 24 hours (AID 2283694);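 on AC50: potency for increased SULT2A1 mRNA level as induction over DMSO baseline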
Outline: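 mRNA is measured by qNPA: probe hybridisation, S1 nuclease digestion, chemiluminescence, in lysates from human primary hepatocytes harvested 24 h after daily dosing. Vehicle was 0.2% DMSO. Phase-contrast microscopy flagged cytotoxicity (yes/no).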

[5] = read-out: glucuronosyltransferase (UGT1A1), UGT1A1 (gene 54658); experiment: CLD_UGT1A1_24hr: CellzDirect (CLD) Gene Expression Assay for glucuronosyltransferase (UGT1A1) at 24 hours (AID 2283696)
Outline: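 UGT1A1 transcript induction was measured by quantitative nuclease protection assay (chemiluminescence) in human hepatocyte cultures 24 h after daily fresh dosing, with 0.2% DMSO as vehicle and baseline.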

[6] = read-out: Cytochrome P450 3A4 (Homo sapiens) (UniProt P08684); experiment: CLD_CYP3A4_48hr: CellzDirect (CLD) Gene Expression Assay for xenobiotic metabolism (CYP3A4) at 48 hours (AID 2283698)
Outline: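 CYP3A4 induction read by qNPA chemiluminescence after 48 h, with fresh dosing solutions on consecutive days, in cultured human hepatocytes (two donors). Vehicle 0.2% DMSO as baseline; microscopy-based cytotoxicity annotated yes/no alongside data.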

[7] = read-out: Cytochrome P450 2B6 (Homo sapiens) (UniProt P20813); experiment: CLD_CYP2B6_48hr: CellzDirect (CLD) Gene Expression Assay for xenobiotic metabolism (CYP2B6) at 48 hours (AID 2283699);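 further: actives raise transcript level above DMSO so potency reflects induction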
Outline: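 CYP2B6 transcript induction, read by quantitative nuclease protection (S1 digestion, chemiluminescent detection) 48 h after dosing, is fitted upward against 0.2% DMSO. Cultured human liver primary cells, two donor preparations, received fresh chemical daily over multiple concentrations.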

[8] = read-out: xenobiotic metabolism (CYP1A1), CYP1A1 (gene 1543); experiment: CLD_CYP1A1_48hr: CellzDirect (CLD) Gene Expression Assay for xenobiotic metabolism (CYP1A1) at 48 hours (AID 2283705)
Outline: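 CYP1A1 transcript measured by quantitative nuclease protection (chemiluminescent) 48 h after two daily treatments of human hepatocyte cultures, versus 0.2% DMSO. Morphology-based cytotoxicity flags accompany data; two donor preparations used.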

[9] = read-out: alkyl and aryl transferase (GSTA2), GSTA2 (gene 2939); experiment: CLD_GSTA2_48hr: CellzDirect (CLD) Gene Expression Assay for alkyl and aryl transferase (GSTA2) at 48 hours (AID 2283708);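 further: active means mRNA induction above DMSO vehicle baseline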
Outline: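 GSTA2 mRNA quantified by qNPA chemiluminescence in human primary hepatocyte lysates after 48 h of daily fresh chemical dosing. Increases fitted against 0.2% DMSO vehicle baseline; cytotoxicity from morphology annotated yes/no.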

[10] = CEETOX_H295R_MTT_cell_viability: Viability Assessment in the CeeTox HT-H295R MTT Assay (AID 2283718; active means hit-call score of the fitted dose curve at least 0.9, where 1 is the maximum; inactive means score below 0.9;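 on AC50: curve fitted both ways so AC50 may mark viability loss or gain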)
Outline: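 Human H295R adrenal cells, prestimulated 48 h with 10 uM forskolin, were exposed 48 h to chemicals in 0.1% DMSO. Viability was measured in the same wells by MTT (0.5 mg/ml, 4 h, 37 C), absorbance 570/650 nm, as percent of controls.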

[11] = Tanguay_ZF_120hpf_ActivityScore_legacy: (Legacy) Oregon State University Tanguay Lab 120 Hour Post-fertilization zebrafish Assay Score for Activity (AID 2283742);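 on AC50: dechorionated Tropical 5D wild-type zebrafish embryos held singly per well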
Outline: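 Dechorionated 5D embryos, one per well, static exposure 6–120 hpf, 28C, sealed and dark; final DMSO 0.64% (vol/vol). Brightfield binary scoring of mortality plus 18 endpoints; gain-of-signal fit versus DMSO baseline.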

[12] = read-out: Glyceraldehyde-3-phosphate dehydrogenase (Homo sapiens) (UniProt P04406); experiment: CLD_GAPDH_24hr: CellzDirect (CLD) Gene Expression Assay for Baseline Control (Glyceraldehyde 3-phosphate dehydrogenase) at 24 hours (AID 2283692)
Outline: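 GAPDH baseline-control readout: qNPA chemiluminescent mRNA signal in human primary hepatocytes harvested 24 h after daily dosing, normalised to 0.2% DMSO with positive fitting direction; cytotoxicity annotated by phase-contrast morphology.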

[13] = CLD_ACTIN_48hr: CellzDirect (CLD) Gene Expression Assay for Baseline Control (Actin) at 48 hours (AID 2283702)
Outline: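 Background-control actin mRNA read by qNPA chemiluminescence at 48 h. Human hepatocyte cultures from two donors received fresh multi-concentration chemical doses daily for two days; 0.2% DMSO served as vehicle baseline.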

[14] = read-out: Glyceraldehyde-3-phosphate dehydrogenase (Homo sapiens) (UniProt P04406); experiment: CLD_GAPDH_48hr: CellzDirect (CLD) Gene Expression Assay for Baseline Control (Glyceraldehyde 3-phosphate dehydrogenase) at 48 hours (AID 2283706);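 further: active means higher GAPDH mRNA than DMSO vehicle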
Outline: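 GAPDH baseline-control readout: qNPA chemiluminescent mRNA quantitation in human liver primary cells 48 h after daily dosing on two consecutive days, vehicle 0.2% DMSO; gain of signal fitted against DMSO, cytotoxicity flagged by phase-contrast morphology.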

[15] = read-out: Cytochrome P450 2B6 (Homo sapiens) (UniProt P20813); experiment: CLD_CYP2B6_24hr: CellzDirect (CLD) Gene Expression Assay for xenobiotic metabolism (CYP2B6) at 24 hours (AID 2283686)
Outline: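 qNPA chemiluminescent measurement of mRNA at 24 hours in human primary hepatocyte cultures from two donor preparations, with daily fresh dosing and 0.2% DMSO vehicle as baseline. Morphology-based cytotoxicity flagged yes/no.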

[16] = read-out: organic anion transporter (SLCO1B1), SLCO1B1 (gene 10599); experiment: CLD_SLCO1B1_48hr: CellzDirect (CLD) Gene Expression Assay for organic anion transporter (SLCO1B1) at 48 hours (AID 2283707)
Outline: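 SLCO1B1 transcript quantified by qNPA with chemiluminescent readout after 48 h of once-daily chemical exposure. Cultured human primary hepatocytes came from two donors, with 0.2% DMSO vehicle; positive-direction fitting against DMSO, cytotoxicity flagged by morphology.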

[17] = STM_H9_CystineISnorm_perc: Stemina devTOX quickPredict H9 human embryonic stem cell (hESC)-based Assay for Cystine (CYSS) Metabolite Biomarker, Normalized (AID 2283713; active means hit-call score of the fitted dose curve at least 0.9, where 1 is the maximum; inactive means score below 0.9)
Outline: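 Cells are held undifferentiated and treated for 72h, receiving fresh medium with compound every 24h. Cystine secreted during the final day is quantified by UPLC-HRMS against a labeled spike-in, then expressed relative to the DMSO vehicle median.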

[18] = read-out: glucuronosyltransferase (UGT1A1), UGT1A1 (gene 54658); experiment: CLD_UGT1A1_48hr: CellzDirect (CLD) Gene Expression Assay for glucuronosyltransferase (UGT1A1) at 48 hours (AID 2283709);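 further: actives increase expression relative to DMSO so potency refers to induction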
Outline: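 Quantitative nuclease protection assay (chemiluminescent) for UGT1A1 mRNA at 48 h in human hepatocyte cultures from two donors, redosed daily with fresh solutions. Induction fitted relative to 0.2% DMSO; phase-contrast morphology annotated cytotoxicity.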

[19] = read-out: xenobiotic metabolism (CYP1A2), CYP1A2 (gene 1544); experiment: CLD_CYP1A2_48hr: CellzDirect (CLD) Gene Expression Assay for xenobiotic metabolism (CYP1A2) at 48 hours (AID 2283703)
Outline: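 Cytotoxicity was flagged yes/no from morphology, while CYP1A2 transcript induction was detected by qNPA chemiluminescence after a 48-hour exposure. Human primary hepatocyte cultures from separate donors received fresh dosing solutions daily over two days, with 0.2% DMSO as vehicle and baseline.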

[20] = STM_H9_OrnCyssISnorm_ratio: Stemina devTOX quickPredict H9 human embryonic stem cell (hESC)-based Assay for Ornithine (ORN):Cystine (CYSS) Ratio (AID 2283714)
Outline: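 UPLC-HRMS of spent media: ORN/CYSS ratio of internal-standard-normalized percentages, DMSO (0.1%) baseline. Pluripotent H9 hESCs, 72h exposure, daily re-dosing with fresh media; last 24h media collected.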

Measured: AC50

Chain of Cytochrome P450 3A4 (Homo sapiens) (P08684 whole entry, looked up): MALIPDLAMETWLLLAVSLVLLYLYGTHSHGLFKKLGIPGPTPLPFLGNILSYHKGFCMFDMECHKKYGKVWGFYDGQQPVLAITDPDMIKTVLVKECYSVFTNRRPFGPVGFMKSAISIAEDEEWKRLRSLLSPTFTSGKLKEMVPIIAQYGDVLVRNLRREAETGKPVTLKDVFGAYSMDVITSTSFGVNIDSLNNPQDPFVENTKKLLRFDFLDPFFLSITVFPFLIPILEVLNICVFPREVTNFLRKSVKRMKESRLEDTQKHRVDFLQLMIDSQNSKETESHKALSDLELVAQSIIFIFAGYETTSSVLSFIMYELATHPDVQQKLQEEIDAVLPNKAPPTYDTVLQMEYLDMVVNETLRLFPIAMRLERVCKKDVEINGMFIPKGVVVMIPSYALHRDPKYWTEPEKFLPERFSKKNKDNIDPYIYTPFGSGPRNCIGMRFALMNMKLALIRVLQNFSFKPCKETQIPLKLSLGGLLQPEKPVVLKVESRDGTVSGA
Chain of Glyceraldehyde-3-phosphate dehydrogenase (Homo sapiens) (P04406 whole entry, looked up): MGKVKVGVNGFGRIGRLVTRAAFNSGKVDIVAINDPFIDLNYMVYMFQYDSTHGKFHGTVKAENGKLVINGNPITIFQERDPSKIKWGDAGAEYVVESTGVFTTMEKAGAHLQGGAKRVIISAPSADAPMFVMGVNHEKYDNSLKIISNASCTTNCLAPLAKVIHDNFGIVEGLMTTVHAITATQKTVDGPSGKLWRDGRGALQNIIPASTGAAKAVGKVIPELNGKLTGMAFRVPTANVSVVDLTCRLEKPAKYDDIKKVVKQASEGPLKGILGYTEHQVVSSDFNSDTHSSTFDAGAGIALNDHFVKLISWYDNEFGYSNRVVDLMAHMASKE

C[C@H]1[C@H](c2ccc(Cl)cc2)SC(=O)N1C(=O)NC1CCCCC1
active: [1] 5.84 µM | [2] 35.2 µM | [6] 1.97 µM | [7] 1.9 µM | [8] 34 µM | [9] 34.4 µM | [10] 0.000405 µM
inactive: [3] | [4] | [5] | [11]

CC(C)N(C(=O)COc1nnc(C(F)(F)F)s1)c1ccc(F)cc1
active: [6] 5.1 µM | [7] 10.9 µM | [8] 14.2 µM
not listed: [5] | [15] | [16] | [17] | [18] | [19] | [20]
inactive: all other assays above

COC(=O)c1ccccc1CS(=O)(=O)NC(=O)Nc1nc(OC)cc(OC)n1
active: [1] 20 µM
inactive: [2] | [15] | [12] | [3] | [5] | [7] | [8] | [14] | [16] | [9]

CCOCN(C(=O)CCl)c1c(C)cccc1CC
inactive: [2] | [12] | [3] | [4] | [13] | [17]
active: [1] 0.333 µM | [6] 2.16 µM | [7] 0.509 µM | [8] 1.85 µM | [9] 20 µM | [11] 46 µM

CNC(=O)CSP(=S)(OC)OC
inactive: [1] | [2] | [12] | [3] | [4] | [13] | [18] | [10] | [11]

O=C(O)COc1ccc(Cl)cc1Cl
inactive: [1] | [2] | [12] | [3] | [6] | [13] | [8] | [14] | [16] | [10] | [11]

COc1cc(OC)nc(NC(=O)NS(=O)(=O)c2cc(NC=O)ccc2C(=O)N(C)C)n1
inactive: [1] | [2] | [12] | [3] | [4] | [7] | [8] | [14] | [16] | [9]

Clc1ccccc1-c1nnc(-c2ccccc2Cl)nn1
active: [1] 4.38 µM | [4] 0.852 µM | [6] 6.89 µM | [7] 3.08 µM | [19] 20 µM | [8] 9.05 µM
inactive: [2] | [3] | [9] | [10] | [11]

CNC(=O)Oc1cccc(N=CN(C)C)c1
inactive: [1] | [2] | [12] | [3] | [13] | [8] | [14] | [9] | [10] | [11]

CN1CSC(=S)N(C)C1
inactive: [1] | [2] | [12] | [3] | [8] | [14] | [9]
active: [11] 0.0296 µM

CCC(C)(NC(=O)c1cc(Cl)c(C)c(Cl)c1)C(=O)CCl (centres undefined)
active: [6] 2.52 µM | [7] 0.000403 µM | [19] 20 µM | [8] 3.97 µM | [17] 23.9 µM | [20] 22.9 µM
not listed: [10] | [14] | [15] | [16] | [18]
inactive: all other assays above

C#CCN1C(=O)COc2cc(F)c(N3C(=O)C4=C(CCCC4)C3=O)cc21
active: [6] 4.94 µM | [7] 0.652 µM | [17] 79.6 µM | [20] 93 µM
inactive: [1] | [2] | [12] | [3] | [4] | [8] | [9] | [10] | [11]
